Test results from PubChem BioAssay (NCATS).
Values joined by “and” are separate entries in the source; they are usually repeats but may differ in a detail not shown here. Identical values can stand only once. Records with an inconclusive call do not appear. Active and inactive are the calls of the source. Unless noted, calls follow the shape of the full dose curve.

Experiments:
[1] = biological target: Alpha-galactosidase (Coffea arabica) (UniProt Q42656); assay: Counterscreen for Glucocerebrosidase Inhibitors: qHTS Assay for Coffee Bean alpha-Galactosidase at pH 4.5 (AID 957; active = well fitted curve in the direction sought with a large enough effect; an effect the other way counts as inactive or inconclusive;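 also: series mostly up to about 77 µM; plate controls were enzyme alone for no effect and no enzyme for full effect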)
Alpha-galactosidase (Coffea arabica), sequence (Q42656 whole entry, looked up): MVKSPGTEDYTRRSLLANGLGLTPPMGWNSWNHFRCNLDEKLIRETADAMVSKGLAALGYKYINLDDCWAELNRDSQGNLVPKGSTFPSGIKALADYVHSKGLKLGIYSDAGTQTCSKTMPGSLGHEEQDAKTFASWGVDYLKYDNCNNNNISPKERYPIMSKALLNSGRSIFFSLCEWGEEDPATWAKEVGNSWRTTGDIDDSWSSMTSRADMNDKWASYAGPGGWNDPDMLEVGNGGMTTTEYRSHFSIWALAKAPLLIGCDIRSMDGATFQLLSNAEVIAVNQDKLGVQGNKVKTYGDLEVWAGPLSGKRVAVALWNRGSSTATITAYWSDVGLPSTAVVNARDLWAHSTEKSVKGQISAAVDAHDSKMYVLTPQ
Summary of the method: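 Coffee bean enzyme (2 nM) with 80 uM 4-methylumbelliferyl alpha-D-galactopyranoside in 50 mM citric acid, 0.005% Tween-20, pH 4.5, 20 min at room temperature; compounds 0.7 nM–77 uM. Stopped at pH 10, fluorescence 365/440 nm; AC50 from Hill fits.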

[2] = biological target: Alpha-galactosidase (Coffea arabica) (UniProt Q42656); assay: Counterscreen for Glucocerebrosidase Inhibitors: qHTS Assay for Coffee Bean alpha-Galactosidase at pH 5.9 (AID 998; active = well fitted curve in the direction sought with a large enough effect; an effect the other way counts as inactive or inconclusive;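 also: plate controls were uninhibited enzyme for no effect and no-enzyme basal signal for full effect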)
Summary of the method: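 Green coffee bean enzyme (2 nM) with 4-methylumbelliferyl alpha-D-galactopyranoside (80 uM) in 50 mM citric acid, 0.005% Tween-20, pH 5.9, 20 min at room temperature; compounds 0.7 nM–77 uM. Stopped at pH 10, fluorescence Ex365/Em440; Hill-fit AC50.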

[3] = Inducers of the Endoplasmic Reticulum Stress Response (ERSR) in human glioma: Validation (AID 504836; active = well fitted curve in the direction sought with a large enough effect; an effect the other way counts as inactive or inconclusive; also: 0% is about no effect)
Summary of the method: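 Stably transfected U87-MG glioma cells carrying a GRP78-based luciferase sensor; 16 h compound incubation. Luminescence end-point read 10 min after Bright-Glo addition at room temperature.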

[4] = qHTS for Inhibitors of the Functional Ribonucleoprotein Complex (vRNP) of Lassa (LASV) Arenavirus: LASV Primary Screen - GLuc reporter signal (AID 1347082; calls by dose curve; tested in HEK293 reporter line; also: series mostly up to about 57 µM; % is scaled to controls: 0 for no effect and ±100 for the full control effect; nearly all actives have a fitted effect of over 60% in size)
[5] = qHTS for Inhibitors of the Functional Ribonucleoprotein Complex (vRNP) of Lassa (LASV) Arenavirus: Viability assay - alamar blue signal for LASV Primary Screen (AID 1347083; calls by dose curve; tested in HEK293 reporter line; also: series mostly up to about 57 µM; % is scaled to controls: 0 for no effect and ±100 for the full control effect; nearly all actives have a fitted effect of over 80% in size)
[6] = qHTS for Inhibitors of the Functional Ribonucleoprotein Complex (vRNP) of Lymphocytic Choriomeningitis Arenaviruses (LCMV): Viability assay - alamar blue signal for LCMV Primary Screen (AID 1347085; calls by dose curve; tested in HEK293 reporter line; also: series mostly up to about 57 µM; % is scaled to controls: 0 for no effect and ±100 for the full control effect; nearly all actives have a fitted effect of over 80% in size)
[7] = biological target: Nucleoprotein (Lymphocytic choriomeningitis virus (strain Armstrong)) (UniProt P09992); assay: qHTS for Inhibitors of the Functional Ribonucleoprotein Complex (vRNP) of Lymphocytic Choriomeningitis Arenaviruses (LCMV): LCMV Primary Screen - GLuc reporter signal (AID 1347086); also: series mostly up to about 57 µM; % is scaled to controls: 0 for no effect and ±100 for the full control effect; nearly all actives have a fitted effect of over 70% in size
Nucleoprotein (Lymphocytic choriomeningitis virus (strain Armstrong)), sequence (P09992 whole entry, looked up): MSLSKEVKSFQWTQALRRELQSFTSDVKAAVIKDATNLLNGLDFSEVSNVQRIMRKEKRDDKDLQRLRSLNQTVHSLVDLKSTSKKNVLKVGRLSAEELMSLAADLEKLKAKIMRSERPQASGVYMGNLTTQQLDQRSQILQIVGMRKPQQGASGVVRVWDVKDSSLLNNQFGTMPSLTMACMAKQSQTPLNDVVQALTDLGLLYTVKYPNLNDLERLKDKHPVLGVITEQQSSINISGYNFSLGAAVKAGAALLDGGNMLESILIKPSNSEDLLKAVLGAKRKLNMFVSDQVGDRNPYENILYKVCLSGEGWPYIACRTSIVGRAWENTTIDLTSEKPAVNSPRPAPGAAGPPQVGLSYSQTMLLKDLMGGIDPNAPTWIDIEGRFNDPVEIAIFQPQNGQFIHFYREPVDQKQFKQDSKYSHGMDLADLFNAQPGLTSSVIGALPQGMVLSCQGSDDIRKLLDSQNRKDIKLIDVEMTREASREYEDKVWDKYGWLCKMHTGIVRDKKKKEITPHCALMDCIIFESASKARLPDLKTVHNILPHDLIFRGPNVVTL

[8] = biological target: Bile acid receptor (Homo sapiens) (UniProt Q96RI1); assay: qHTS assay for small molecule agonists of farnesoid X receptor signaling (AID 588527); settings: HEK293T FXR-UAS-bla, beta-lactamase ratio, 16 h; activation: active compounds read high;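 also: series mostly up to about 77 µM; 0% = vehicle basal and 100% = reference agonist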
Bile acid receptor (Homo sapiens), sequence (Q96RI1 whole entry, looked up): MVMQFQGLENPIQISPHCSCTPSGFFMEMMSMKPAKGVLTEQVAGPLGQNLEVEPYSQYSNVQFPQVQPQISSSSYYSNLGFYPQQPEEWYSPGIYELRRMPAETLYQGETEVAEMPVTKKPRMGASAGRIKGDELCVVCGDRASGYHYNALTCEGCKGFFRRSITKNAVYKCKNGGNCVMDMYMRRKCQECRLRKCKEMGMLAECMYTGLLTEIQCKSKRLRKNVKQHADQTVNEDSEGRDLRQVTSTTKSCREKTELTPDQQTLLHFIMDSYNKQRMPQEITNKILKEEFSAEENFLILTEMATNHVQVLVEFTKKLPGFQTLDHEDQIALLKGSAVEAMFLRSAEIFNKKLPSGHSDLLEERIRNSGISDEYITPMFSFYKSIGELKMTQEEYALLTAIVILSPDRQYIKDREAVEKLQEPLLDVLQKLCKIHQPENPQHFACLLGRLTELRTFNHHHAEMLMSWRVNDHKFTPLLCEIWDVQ
Summary of the method: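 Quantitative HTS used FXR-UAS-bla HEK293T cells with 16 h compound incubation at 37 C. EC50 values came from concentration-response curves normalized to chenodeoxycholic acid.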

[9] = biological target: Peroxisome proliferator-activated receptor delta (Homo sapiens) (UniProt Q03181); assay: qHTS assay for small molecule agonists of peroxisome proliferator-activated receptor delta signaling (AID 588534);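 also: 0% = DMSO basal wells and 100% = positive control agonist at 10 µM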
Peroxisome proliferator-activated receptor delta (Homo sapiens), sequence (Q03181 whole entry, looked up): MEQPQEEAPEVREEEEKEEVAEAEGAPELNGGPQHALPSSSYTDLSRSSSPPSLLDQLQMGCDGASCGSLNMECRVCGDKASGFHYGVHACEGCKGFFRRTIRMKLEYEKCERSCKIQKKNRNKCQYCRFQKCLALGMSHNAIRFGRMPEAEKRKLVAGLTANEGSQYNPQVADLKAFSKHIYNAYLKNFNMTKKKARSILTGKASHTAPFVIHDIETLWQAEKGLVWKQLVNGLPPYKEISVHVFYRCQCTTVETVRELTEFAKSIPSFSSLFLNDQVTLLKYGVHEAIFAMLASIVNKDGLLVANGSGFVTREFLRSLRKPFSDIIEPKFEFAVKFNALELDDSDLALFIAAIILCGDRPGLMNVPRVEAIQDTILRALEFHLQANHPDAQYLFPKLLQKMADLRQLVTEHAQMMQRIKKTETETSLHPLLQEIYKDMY
Summary of the method: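 Cells carrying a PPAR-delta beta-lactamase reporter were treated with compounds for 18 h at 37 °C in agonist mode. CCF4 fluorescence was read after 2 h; EC50 and efficacy from Hill fits.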

[10] = biological target: Estrogen receptor (Homo sapiens) (UniProt P03372); assay: qHTS assay for small molecule antagonists of estrogen receptor alpha signaling (AID 588513; active = well fitted curve in the direction sought with a large enough effect in the signal ratio, with a control signal flat, not every such curve was filed as active; the % refers to the signal ratio; also: % is scaled to controls: 0 for no effect and ±100 for the full control effect)
Estrogen receptor (Homo sapiens), sequence (P03372 whole entry, looked up): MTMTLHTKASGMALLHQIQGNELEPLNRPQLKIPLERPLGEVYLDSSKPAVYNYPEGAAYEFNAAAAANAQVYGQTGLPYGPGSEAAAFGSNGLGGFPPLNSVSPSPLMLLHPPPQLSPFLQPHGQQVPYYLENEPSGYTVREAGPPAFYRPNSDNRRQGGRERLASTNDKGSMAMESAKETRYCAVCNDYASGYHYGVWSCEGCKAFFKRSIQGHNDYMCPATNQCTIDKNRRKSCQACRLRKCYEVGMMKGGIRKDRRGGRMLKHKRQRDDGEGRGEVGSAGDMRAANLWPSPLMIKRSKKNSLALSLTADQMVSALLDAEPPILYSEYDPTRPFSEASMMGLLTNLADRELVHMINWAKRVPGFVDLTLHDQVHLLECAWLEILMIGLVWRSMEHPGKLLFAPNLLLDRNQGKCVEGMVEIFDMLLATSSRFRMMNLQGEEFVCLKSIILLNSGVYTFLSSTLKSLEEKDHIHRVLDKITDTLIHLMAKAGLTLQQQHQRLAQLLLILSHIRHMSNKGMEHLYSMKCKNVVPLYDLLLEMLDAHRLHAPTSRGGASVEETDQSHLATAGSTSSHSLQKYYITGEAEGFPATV
Summary of the method: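 ER-alpha-UAS-bla GripTite HEK 293 cells in 2% charcoal/dextran-treated FBS medium; compounds titrated (1:2, duplicate), then stimulated with 0.5 nM 17-beta-estradiol for 18 h at 37C. CCF4 beta-lactamase fluorescence; Hill-fit IC50 and efficacy.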

[11] = biological target: Thyroid hormone receptor beta (Homo sapiens) (UniProt P10828); assay: qHTS assay for small molecule agonists of thyroid hormone receptor beta signaling (AID 588545)
Thyroid hormone receptor beta (Homo sapiens), sequence (P10828 whole entry, looked up): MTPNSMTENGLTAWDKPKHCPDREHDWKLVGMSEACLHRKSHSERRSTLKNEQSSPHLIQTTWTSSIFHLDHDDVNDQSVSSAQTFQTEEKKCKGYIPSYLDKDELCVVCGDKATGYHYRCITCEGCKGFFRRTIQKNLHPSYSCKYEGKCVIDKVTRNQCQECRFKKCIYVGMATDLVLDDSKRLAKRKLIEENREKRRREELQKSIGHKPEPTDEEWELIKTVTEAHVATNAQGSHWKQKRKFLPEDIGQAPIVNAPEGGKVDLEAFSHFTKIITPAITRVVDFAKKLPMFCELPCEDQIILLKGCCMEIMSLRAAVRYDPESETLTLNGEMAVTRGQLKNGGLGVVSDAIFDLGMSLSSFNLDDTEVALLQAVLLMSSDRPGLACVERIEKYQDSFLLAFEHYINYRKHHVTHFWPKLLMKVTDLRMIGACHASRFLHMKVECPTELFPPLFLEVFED
Summary of the method: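 Cells (2500/well) were seeded, incubated 4 hrs at 37 C, dosed with a compound series, incubated 18 hrs, loaded with CCF4 dye for 2 hrs at RT, then read for fluorescence. Data were scaled between DMSO (0%) and 10 nM T3 (100%).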

[12] = biological target: Voltage-gated inwardly rectifying potassium channel KCNH2 (Homo sapiens) (UniProt Q12809); assay: qHTS Assay for Small Molecule Inhibitors of the Human hERG Channel Activity (AID 588834; active = well fitted curve in the direction sought with a large enough effect; an effect the other way counts as inactive or inconclusive;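 also: top concentration of the series differs between compounds; % is scaled to controls: 0 for no effect and ±100 for the full control effect; lower thallium flux fluorescence means stronger hERG block; nearly all actives have a fitted effect of over 50% in size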)
Voltage-gated inwardly rectifying potassium channel KCNH2 (Homo sapiens), sequence (Q12809 whole entry, looked up): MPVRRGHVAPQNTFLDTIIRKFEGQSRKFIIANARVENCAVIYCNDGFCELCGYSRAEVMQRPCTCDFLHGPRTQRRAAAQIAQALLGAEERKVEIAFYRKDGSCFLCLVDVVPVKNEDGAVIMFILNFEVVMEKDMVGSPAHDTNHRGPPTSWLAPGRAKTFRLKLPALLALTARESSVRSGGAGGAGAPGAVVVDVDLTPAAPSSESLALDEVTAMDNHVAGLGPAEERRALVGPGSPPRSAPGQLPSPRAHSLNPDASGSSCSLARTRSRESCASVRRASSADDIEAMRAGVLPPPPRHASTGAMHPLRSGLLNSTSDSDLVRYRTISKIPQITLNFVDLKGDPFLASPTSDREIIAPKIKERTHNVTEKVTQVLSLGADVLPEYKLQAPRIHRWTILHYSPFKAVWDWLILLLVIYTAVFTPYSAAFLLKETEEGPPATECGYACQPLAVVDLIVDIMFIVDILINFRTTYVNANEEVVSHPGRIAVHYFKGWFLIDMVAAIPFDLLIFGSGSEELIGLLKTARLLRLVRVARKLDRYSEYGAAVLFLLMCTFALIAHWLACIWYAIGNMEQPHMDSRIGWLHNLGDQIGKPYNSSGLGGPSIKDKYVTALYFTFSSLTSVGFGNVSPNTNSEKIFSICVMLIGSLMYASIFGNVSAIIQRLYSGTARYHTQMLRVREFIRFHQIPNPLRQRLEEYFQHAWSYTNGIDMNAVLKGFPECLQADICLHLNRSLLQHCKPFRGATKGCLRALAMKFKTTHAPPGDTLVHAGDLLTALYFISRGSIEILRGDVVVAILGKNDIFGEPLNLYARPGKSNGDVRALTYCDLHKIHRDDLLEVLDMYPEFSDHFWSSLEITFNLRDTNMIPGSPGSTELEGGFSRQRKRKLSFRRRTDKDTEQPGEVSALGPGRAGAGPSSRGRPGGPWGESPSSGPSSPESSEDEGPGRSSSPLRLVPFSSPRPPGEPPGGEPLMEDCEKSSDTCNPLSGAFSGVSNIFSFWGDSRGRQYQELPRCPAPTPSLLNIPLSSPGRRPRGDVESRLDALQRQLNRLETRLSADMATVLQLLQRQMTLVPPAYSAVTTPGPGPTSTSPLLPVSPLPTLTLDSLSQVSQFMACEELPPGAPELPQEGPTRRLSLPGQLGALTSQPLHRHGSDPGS
Summary of the method: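 U2OS cells BacMam-transduced with hERG, 2000 cells/well, compound ~10 min at 37 °C before stimulation buffer. FluxOR thallium flux fluorescence read kinetically on FDSS; decrease indicates block; AC50 from Hill fits.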

[13] = qHTS assay for small molecule agonists of the antioxidant response element (ARE) signaling pathway (AID 651741; active = well fitted activation curve with a large enough effect in the signal ratio; the % refers to the signal ratio; also: potency is read from the fitted curve at half-maximal effect)
Summary of the method: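 CellSensor ARE-bla HepG2 cells (2,000/well) carrying ARE-driven beta-lactamase, exposed 16 h at 37 C. LiveBLAzer B/G FRET substrate added for 2 h at room temperature; fluorescence intensity read.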

[14] = qHTS assay for small molecule agonists of the antioxidant response element (ARE) signaling pathway measured by Nrf2-dependant transcriptional activity (AID 720636; active = well fitted curve in the direction sought with a large enough effect in the repeat runs; an effect the other way counts as inactive or inconclusive;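 also: HepG2 cells with an ARE-driven luciferase reporter; % of control where 0% means no effect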)
Summary of the method: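 In HepG2 cells engineered with an Nrf2-responsive luciferase gene, ARE induction was quantified as luminescence after 16 hr compound treatment at 37 C.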

[15] = biological target: Cytochrome P450 3A4 (Homo sapiens) (UniProt P08684); assay: qHTS Assay for Inhibitors and Substrates of Cytochrome P450 3A4 (AID 884; active = well fitted curve in the direction sought with a large enough effect; an effect the other way counts as inactive or inconclusive; also: series mostly up to about 57 µM; % is scaled to controls: 0 for no effect and ±100 for the full control effect; nearly all actives have a fitted effect of over 50% in size)
Cytochrome P450 3A4 (Homo sapiens), sequence (P08684 whole entry, looked up): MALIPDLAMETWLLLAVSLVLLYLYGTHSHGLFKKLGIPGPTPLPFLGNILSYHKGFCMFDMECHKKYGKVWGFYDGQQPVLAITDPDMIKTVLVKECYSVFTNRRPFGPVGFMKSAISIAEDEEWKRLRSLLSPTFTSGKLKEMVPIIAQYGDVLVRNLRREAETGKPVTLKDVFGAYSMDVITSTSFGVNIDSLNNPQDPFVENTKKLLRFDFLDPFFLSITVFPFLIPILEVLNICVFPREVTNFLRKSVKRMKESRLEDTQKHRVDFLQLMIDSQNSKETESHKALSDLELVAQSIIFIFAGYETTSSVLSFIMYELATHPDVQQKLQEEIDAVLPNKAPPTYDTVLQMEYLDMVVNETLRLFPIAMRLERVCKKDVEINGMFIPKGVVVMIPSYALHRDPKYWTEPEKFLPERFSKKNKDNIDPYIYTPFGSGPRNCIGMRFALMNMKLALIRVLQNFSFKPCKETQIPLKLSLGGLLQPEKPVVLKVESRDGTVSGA
Summary of the method: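 20 nM human CYP3A4 with 25 uM Luciferin-PPXE (at KM) in 200 mM KPO4, preincubated 10 min with compound; NADPH regeneration started a 60 min RT reaction. Luciferin detected by luminescence, normalized to 57 uM ketoconazole as full inhibition.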

[16] = biological target: Ubiquitin carboxyl-terminal hydrolase 1 (Homo sapiens) (UniProt O94782); assay: Inhibitors of USP1/UAF1: Pilot qHTS (AID 504865; active = well fitted curve in the direction sought with a large enough effect; an effect the other way counts as inactive or inconclusive;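 also: rhodamine fluorescence freed from ubiquitin-rhodamine substrate followed over time; top concentration of the series differs between compounds; % is scaled to controls: 0 for no effect and ±100 for the full control effect; nearly all actives have a fitted effect of over 35% in size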)
Summary of the method: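 USP1/UAF1 complex at 1 nM preincubated 15 min at room temperature with compound, then Ub-Rho substrate added at 150 nM final. Fluorescence (480/540 nm) read kinetically in 50 mM HEPES pH 7.8, 0.5 mM EDTA, 1 mM TCEP, 0.1 mg/ml BSA, 0.01% Tween-20.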

[17] = biological target: DNA dC->dU-editing enzyme APOBEC-3G (Homo sapiens) (UniProt Q9HC16); assay: qHTS for inhibitors of Vif-A3G interactions: Validation (AID 588379; active = well fitted curve in the direction sought with a large enough effect; an effect the other way counts as inactive or inconclusive; also: 0% is about no effect)
DNA dC->dU-editing enzyme APOBEC-3G (Homo sapiens), sequence (Q9HC16 whole entry, looked up): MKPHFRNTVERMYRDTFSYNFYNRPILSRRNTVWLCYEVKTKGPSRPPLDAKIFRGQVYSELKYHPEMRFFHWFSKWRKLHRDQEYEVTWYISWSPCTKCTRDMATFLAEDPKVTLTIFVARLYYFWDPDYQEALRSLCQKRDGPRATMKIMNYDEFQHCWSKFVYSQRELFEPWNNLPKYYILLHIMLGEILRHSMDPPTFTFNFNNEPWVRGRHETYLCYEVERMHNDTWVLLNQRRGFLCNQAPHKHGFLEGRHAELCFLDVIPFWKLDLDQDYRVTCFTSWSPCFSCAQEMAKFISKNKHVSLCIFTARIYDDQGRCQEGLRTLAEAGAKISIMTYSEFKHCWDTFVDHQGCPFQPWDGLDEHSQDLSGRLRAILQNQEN
Summary of the method: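 HeLa cells stably expressing Vif and A3G-eYFP, 700 cells/well, incubated overnight at 37 deg C, then exposed to compound overnight at 37 deg C. Inhibition of Vif-mediated degradation read as increased yellow fluorescence (Ex 488/Em 500-530) by laser-scanning cytometry.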

O=c1cc(-c2ccc(O)cc2)oc2cc(O)cc(O)c12
inactive: outcome [1] | outcome [2] | outcome [3] | Potency [4] | Potency [5] | Potency [6] | Potency [7]

O=c1c2ccccc2nc2n1CCc1c-2[nH]c2ccccc12
inactive: outcome [1] | outcome [2] | outcome [3] | Potency [4] | Potency [5] | Potency [6] | Potency [7]

CCCCC(CC)CO (configuration not stated)
inactive: activation [8] -0.465% | Potency [9] | Potency [4] | Potency [5] | Potency [6] | Potency [7]

COC(=O)CCC(=O)OC
inactive: activation [8] 2.67% | Potency [9] | Potency [4] | Potency [5] | Potency [6] | Potency [7]

C[C@H](CCC(=O)O)[C@H]1CC[C@H]2[C@@H]3CC[C@@H]4C[C@H](O)CC[C@]4(C)[C@H]3CC[C@]12C
active: Potency [13] 26.6 µM and 19.3 µM
inactive: Potency [10] | Potency [11] | Potency [12] | Potency [14] | Potency [4] | Potency [5] | Potency [6] | Potency [7]

O=CN1CCCCC1C1CC[C@H]2CCCCN2C1 (some centres not stated)
inactive: Potency [15] | Potency [16] | Potency [17] | Potency [4] | Potency [5] | Potency [6] | Potency [7]
